Bioassay records: PubChem BioAssay, National Center for Advancing Translational Sciences (NCATS)
Most compounds without a hit are left out; they make up all but 10% or so of the library.
NS1 inh = qHTS Assay for Inhibitors of Influenza NS1 Protein Function | Potency, µM (series often up to 46.1 µM), without a hit: at the top dose activity, positive = more growth | 270,000 tested, 0.4% active | AID 2326, 2010; also: actives are rising curves; nearly all actives have a fitted effect of over 50% in size
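Read-out: OD600 growth recovery of NS1-expressing budding yeast. Cells grown overnight at 30C in -URA glucose medium, washed, resuspended and diluted 1:100 in 2% galactose assay medium, pH 6.0. Same strain lacking NS1 served as positive control.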
SARS PLpro yeast = qHTS of Yeast-based Assay for SARS-CoV PLP; 330,000 tested, 0.19% active; S. cerevisiae expressing SARS-CoV PLpro, growth rescue; AID 485353, 2010; Potency, µM (highest dose often 32.9 µM), without a hit: at the top dose activity, positive = growth rescue, usual class: activators; also: 0% is about no effect; nearly all actives have a fitted effect of over 55% in size
Pf growth 48h = Primary qHTS for delayed death inhibitors of the malarial parasite plastid, 48 hour incubation. P. falciparum luciferase growth in erythrocytes, 48 h. Potency, µM (doses to about 28.7 µM), for the others: top-dose activity change, negative = inhibition, hits mostly inhibitors. 310,000 tested, 5.9% active. AID 504832, 2011; active = well fitted inhibition curve with a large enough effect; inconclusive = small, poorly fitted or top-dose-only effect, or another doubt; inactive = no such curve, though single readings can be large or run the other way; also: % is scaled to controls: 0 for no effect and ±100 for the full control effect
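Here the parasites carry a stable luciferase gene and grow inside erythrocytes in Albumax-based RPMI medium with compound for one erythrocytic cycle. Activity is scored as loss of luminescent signal.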
Pf growth 96h = Primary qHTS for delayed death inhibitors of the malarial parasite plastid, 96 hour incubation | Potency, µM (series often up to 28.7 µM), inactives show at the highest dose activity change, negative = inhibition, usual class: inhibitors | 320,000 tested, 6.9% active | AID 504834, 2011 | P. falciparum luciferase reporter growth, 96 h; active = well fitted inhibition curve with a large enough effect; inconclusive = small, poorly fitted or top-dose-only effect, or another doubt; inactive = no such curve, though single readings can be large or run the other way; also: % is scaled to controls: 0 for no effect and ±100 for the full control effect
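Erythrocytes infected with luciferase-expressing P. falciparum were dispensed at 2% hematocrit and 0.05% parasitemia (final), then incubated with compounds 96 hours at 37 C in 5% CO2. Luminescence after detection reagent addition reported growth.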
The depositor's hits bear a star; i = inactive; u = inconclusive; x = no result shown; [ ] = remark or other dose. Unless noted, calls follow the shape of the full dose curve. Potency is read from the fitted curve at half-maximal effect.

SMILES	NS1 inh	SARS PLpro yeast	Pf growth 48h	Pf growth 96h
Cc1nc2ccccc2c(=O)n1-c1ccccc1C(F)(F)F	0.0%	-2.2%	u	u
Cc1cccc(NC(=O)CSc2nc(NS(=O)(=O)c3ccccc3)cc(=O)[nH]2)c1	7.5%	0.2%	0.0%	10.4µM*
COc1cc([C@@H]2CC=C(C(=O)O)[C@H](c3ccc(Cl)cc3)N2S(=O)(=O)c2ccc(C)cc2)cc(OC)c1OC	x	1.5%	9.28µM*	9.28µM*
CCOCCCNC(=O)c1cn(CC)c2ccc(S(=O)(=O)N3CCOCC3)cc2c1=O	-5.2%	1.6%	-9.9%	10.4µM*
O=C(NNc1c2ccccc2nc2ccccc12)c1cccc(O)c1	-11.7%	-9.0%	13.1µM*	u
CCOCCCn1c(C)nc2c(c1=O)c1nc3ccccc3nc1n2CCC1=CCCCC1	u	u	u	2.62µM*
FC(F)(F)c1ccc(C2[C@H]3CN(Cc4cccnc4)[C@H](c4ccccc4)C34CC2(c2ccccc2)C4)cc1 (stereo partly specified)	18.3%	-4.1%	2.94µM*	2.33µM*
COc1ccc(-c2cn(-c3ccccc3)c(=S)[nH]2)cc1OC	1.3%	8.1%	19.9%[0.00184 µM]	-12.9%
CCc1ccc(N2C(=O)Cc3c2nc(N)c(C#N)c3N)cc1	16.3%	-7.3%	153.2%	x
COc1ccc(-c2nnc(NC(=O)c3ccc(S(=O)(=O)N4COCC4(C)C)cc3)o2)cc1	-17.6%	-8.0%	11.7µM*	-4.6%
COc1cc2c3c(c1OC)-c1cc(O)ccc1CC3NCC2 (stereo unspecified)	6.2%	10.5%	-11.9%	38.4%
CCCCCNC(=O)c1cc(S(=O)(=O)N2CCCC2)ccc1F	-10.8%	1.6%	-14.0%	11.7µM*
CCOC(=O)C1=C(COC(=O)/C=C/c2ccc(OC)cc2)NC(=O)NC1C (stereo unspecified)	x	-2.6%	u	6.8%
Cc1ccc(Sc2nc(C)c([N+](=O)[O-])c(C)c2C#N)cc1	2.0%	-1.9%	u	u
O=C1C(Cc2ccccc2)Nc2ncnc(N3CCOCC3)c2N1Cc1ccc(Cl)cc1 (stereo unspecified)	x	-4.3%	9.28µM*	0.0%
CCOC(=O)C1CCN(S(=O)(=O)c2ccc(Br)c(OCC)c2)CC1	-5.8%	-4.1%	4.8%	4.65µM*
O=C(NC(=S)Nc1cccc(Cl)c1Cl)C1CC1	-18.7%	-1.3%	11.7µM*	3.2%
CCOc1cccc(=NC2CCCCC2)c2c(C)n(C)c(C)c12	0.2%	0.3%	1.85µM*	u
COc1ccc(CN2CCNC(=O)C2CC(=O)N(C)Cc2nccs2)cc1OC (stereo unspecified)	-4.4%	-3.0%	-8.4%	9.28µM*
CC1(C)CC(=O)c2c(nc(SCC(=O)Nc3nsc(-c4ccccc4)n3)c(C#N)c2-c2ccccc2)C1	u	3.3%	u	14.7µM*
CCOC(=O)c1cnc2c(OC)cccc2c1N1CCN(c2ccc(OC)cc2)CC1	u	-8.5%	11.7µM*	8.6%
Cc1ccc(C2=NN=C(NC(=O)CSc3nnc4c5ccccc5n(C)c4n3)SC2)cc1	6.2%	-81.7%	3.29µM*	18.2%
O=C(Nc1ccc2c(c1)N(Cc1ccccc1)C(=O)c1ccccc1S2)NC1CC1	16.5%	-14.5%	6.57µM*	11.7µM*
O=C(COc1ccccc1)NCC1CCCO1 (stereo unspecified)	-15.0%	-5.0%	33.1%	32.9%
CCCn1c(NC(=O)C2COc3ccccc3O2)nc2ccccc21 (stereo unspecified)	2.0%	1.1%	9.28µM*	u
SMILES	NS1 inh	SARS PLpro yeast	Pf growth 48h	Pf growth 96h
Cc1cc(C(=O)NC2CC(C)(C)Cc3c2cnn3-c2ccccc2)n(C)n1 (stereo unspecified)	-30.1%	5.8%	-2.8%	u
CSc1ccc2c(c1)C(N1CCN(C)CC1)Cc1ccccc1S2 (stereo unspecified)	-68.7%	-0.8%	u	u
CC(CNC(=O)CCn1c(=O)c2cccn2c2ccc(F)cc21)c1ccccc1 (stereo unspecified)	6.8%	6.7%	u	13.1µM*
COc1ccccc1NS(=O)(=O)c1cc(C(=O)NCC(c2ccco2)N2CCCCC2)ccc1C (stereo unspecified)	x	x	11.7µM*	8.28µM*
CCOC(=O)C1CCN(CC(O)COc2ccc(C(C)=O)cc2)CC1 (stereo unspecified)	5.6%	3.8%	x	9.28µM*
CCC(C)(C)NC(=O)C(c1ccc(OC)cc1)N(C(=O)CCC(=O)Nc1cc(C)on1)C(C)(C)C (stereo unspecified)	22.9%	2.7%	u	11.7µM*
Cc1ccc(NC(=O)c2ccc(S(=O)(=O)N3CCCCC3)cc2)cc1	0.2%	-4.8%	u	11.7µM*
CN1c2ccc([N+](=O)[O-])cc2N(C)C1(C)c1ccccc1 (stereo unspecified)	12.2%	0.7%	11.7µM*	i
CC(=O)c1ccc(N2CCN(S(=O)(=O)c3c(C(=O)N4CCCC4)c(C)n(C)c3C)CC2)cc1	-12.2%	2.8%	1.3%	18.3%
Cc1cc(=Nc2ccc3c(c2)c(N)cc(C)[n+]3C)nc(N)n1C	-48.7%	x	x	x
CCCCCCCN1CCC(=O)N([C@H](CO)CC(C)C)CC1	5.9%	-8.8%	54.6%	37.6%
O=C1CCCC2=C1C(c1cccs1)Nc1ccc3ncccc3c12 (stereo unspecified)	-6.1%	0.3%	42.6%	44.9%
CCN(CC)C(=O)[C@H]1C[C@H](CC(=O)NCCC2=CCCCC2)C(=O)N2CCc3c([nH]c4cc(CCC(=O)N(C)C)ccc34)[C@]12C	x	-14.7%	x	x
COc1ccc(/C=C\c2onc(C)c2S(=O)(=O)N2CCC(C(=O)NCc3ccco3)CC2)cc1	4.5%	0.4%	u	13.1µM*
CC(C)[C@]1(O)[C@@H](OC(=O)c2ccc[nH]2)[C@]2(O)[C@@]3(C)C[C@@]4(O)O[C@@]5([C@H](O)[C@@H](C)CC[C@]35O)[C@]2(O)[C@]41C	-5.9%	x	x	x
NC(=O)[C@H]1CC2(CC(c3cccc(NC(=O)COc4ccc(Cl)cc4)c3)=NO2)CN1C(=O)C(c1ccccc1)c1ccccc1 (stereo partly specified)	10.3%	1.7%	13.1µM*	u
CC(C)(Oc1ccc(Cl)cc1)C(=O)N(Cc1ccccc1)c1ccccn1	-32.9%	-33.1%	u	1.85µM*
C#CCOCCOCCOCCNc1nc(N2CCN(C(=O)[C@H](CCC(=O)O)n3cc(C(N)Cc4ccc(O)cc4)nn3)CC2)nc(N2CCN(C(=O)[C@H](Cc3cc4ccccc4[nH]3)n3cc(C(N)CC(C)C)nn3)CC2)n1 (stereo partly specified)	8.1%	-2.5%	23.7%	3.7%
O=C(/C=C/c1ccc(S(=O)(=O)N2CCOCC2)cc1)NCCc1ccc(C(F)(F)F)cc1	x	2.0%	11.7µM*	6.57µM*
O=C/C=C/c1c(-c2ccccc2)cc2oc3ccccc3cc1-2	15.8%	-11.2%	u	u
CC(C)Cn1c(-c2ccncc2)n[nH]c1=S	4.0%	-1.3%	2.5%	3.7µM*
O=C(Cn1nc2n(c1=O)-c1ccccc1SC2)N/N=C/c1ccncc1	5.0%	-0.2%	11.7%	13.5%
O=C(Nc1ccc(-c2csc(Nc3cccc(C(F)(F)F)c3)n2)cc1)c1ccccc1	10.6%	-3.3%	u	u
CCOc1ccccc1NC(=O)CCNS(=O)(=O)c1cccc2nonc12	-0.2%	-6.9%	6.2%	u
CC(Sc1nnc2n1CCCCC2)C(=O)Nc1cccc(S(=O)(=O)N2CCOCC2)c1 (stereo unspecified)	x	1.8%	73.7%	5.1%
Nc1cc2nc3ccccc3oc-2cc1=O	-64.2%	-6.2%	4.65µM*	4.65µM*
